# The supplement of paper PMC8728848
# About 410 targets per protein were measured; listed, in parts, are those with the strongest signals and a random draw of the rest.
# B1: SabA (Helicobacter pylori) (protein)
# chain: MGSSHHHHHHSSGLVPRGSHMENLYFQGEDNGFFVSAGYQIGEAVQMVKNTGELKNLNEKYEQLSQYLNQVASLKQSIQNANNIELVNSSLNYLKSFTNNNYNSTTQSPIFNAVQAVITSVLGFWSLYAGNYFTFFVGKKVGDSGQPASVQGNPPFKTIIENCSGIENCAMDQTTYDKMKKLAEDLQAAQTNSATKGNNLCALSGCAATDSTSNPPNSTVSNALNLAQQLMDLIANTKTAMMWKNIVISGVSNTSGAITSTNYPTQYAVFNNIKAMIPILQQAVTLSQSNHTLSASLQAQATGSQTNPKFAKDIYTFAQNQKQVISYAQDIFNLFNSIPAEQYKYLEKAYLKIPNAGSTPTNPYRQVVNLNQEVQTIKNNVSYYGNRVDAALSVARDVYNLKSNQAEIVTAYNDAKTLSEEISKLPHNQVNTKDIVTLPYDKNAPAAGQSNYQINPEQQSNLNQALAAMSNNPFKKVGMISSQNNNGA
# Experiments:
# Experiment in all cases: glycan array binding signal (z-score within array); higher = stronger binding
# Settings in all cases: glycan notation: IUPAC condensed, linker removed
# [1] = target: Gal(b1-4)GlcNAc(b1-3)Gal(b1-4)GlcNAc(b1-2)[Gal(b1-4)GlcNAc(b1-3)Gal(b1-4)GlcNAc(b1-6)]Man(a1-6)[Gal(b1-4)GlcNAc(b1-3)Gal(b1-4)GlcNAc(b1-2)Man(a1-3)]Man(b1-4)GlcNAc(b1-4)GlcNAc
# Summary of the method: (§1)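 From the Consortium for Functional Glycomics database, 3228 arrays were curated, keeping only those whose protein sequence was available. Binding is given as a within-array Z-score averaged across arrays sharing a protein sequence and across linkers. Negative Z-scores can be read as non-binding.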
# [2] = target: Gal(b1-4)GlcNAc(b1-3)Gal(b1-4)GlcNAc(b1-3)Gal(b1-4)GlcNAc(b1-2)Man(a1-3)[Gal(b1-4)GlcNAc(b1-3)Gal(b1-4)GlcNAc(b1-3)Gal(b1-4)GlcNAc(b1-2)Man(a1-6)]Man(b1-4)GlcNAc(b1-4)[Fuc(a1-6)]GlcNAc
# Summary of the method: as §1
# [3] = target: Gal(b1-4)GlcNAc(b1-3)Gal(b1-4)GlcNAc(b1-3)Gal(b1-4)GlcNAc(b1-3)Gal(b1-4)GlcNAc(b1-2)Man(a1-3)[Gal(b1-4)GlcNAc(b1-3)Gal(b1-4)GlcNAc(b1-3)Gal(b1-4)GlcNAc(b1-3)Gal(b1-4)GlcNAc(b1-2)Man(a1-6)]Man(b1-4)GlcNAc(b1-4)[Fuc(a1-6)]GlcNAc
# Summary of the method: as §1
# [4] = target: Gal(b1-4)GlcNAc(b1-3)Gal(b1-4)GlcNAc(b1-3)Gal(b1-4)GlcNAc(b1-3)Gal(b1-4)GlcNAc(b1-3)Gal(b1-4)GlcNAc(b1-2)[Gal(b1-4)GlcNAc(b1-3)Gal(b1-4)GlcNAc(b1-3)Gal(b1-4)GlcNAc(b1-3)Gal(b1-4)GlcNAc(b1-3)Gal(b1-4)GlcNAc(b1-6)]Man(a1-6)[Gal(b1-4)GlcNAc(b1-3)Gal(b1-4)GlcNAc(b1-3)Gal(b1-4)GlcNAc(b1-3)Gal(b1-4)GlcNAc(b1-3)Gal(b1-4)GlcNAc(b1-2)Man(a1-3)]Man(b1-4)GlcNAc(b1-4)[Fuc(a1-6)]GlcNAc
# Summary of the method: as §1
# [5] = target: Gal(b1-4)GlcNAc(b1-3)Gal(b1-4)GlcNAc(b1-6)[Gal(b1-3)]GalNAc
# Summary of the method: as §1
# GalNAc(b1-4)Gal(b1-4)Glc = target: GalNAc(b1-4)Gal(b1-4)Glc
# Summary of the method: as §1
# GalNAc(b1-4)GlcNAc = target: GalNAc(b1-4)GlcNAc
# Summary of the method: as §1
# [6] = target: GalNAc(b1-4)GlcNAc(b1-2)Man(a1-3)[GalNAc(b1-4)GlcNAc(b1-2)Man(a1-6)]Man(b1-4)GlcNAc(b1-4)GlcNAc
# Summary of the method: as §1
# [7] = target: GalNAc3S(b1-4)[Fuc(a1-3)]GlcNAc
# Summary of the method: as §1
# GalNAc6S(b1-4)GlcNAc = target: GalNAc6S(b1-4)GlcNAc
# Summary of the method: as §1
# [8] = target: GlcA3S(b1-3)Gal(b1-4)GlcNAc(b1-2)Man
# Summary of the method: as §1
# [9] = target: GlcNAc(a1-4)Gal(b1-4)GlcNAc(b1-3)Gal(b1-4)Glc
# Summary of the method: as §1
# [10] = target: GlcNAc(b1-2)[GlcNAc(b1-4)]Man(a1-3)[GlcNAc(b1-2)Man(a1-6)]Man(b1-4)GlcNAc(b1-4)GlcNAc
# Summary of the method: as §1
# [11] = target: GlcNAc(b1-3)Gal(b1-4)GlcNAc(b1-2)Man(a1-3)[GlcNAc(b1-3)Gal(b1-4)GlcNAc(b1-2)Man(a1-6)]Man(b1-4)GlcNAc(b1-4)[Fuc(a1-6)]GlcNAc
# Summary of the method: as §1
# GlcNAc(b1-3)GalNAc = target: GlcNAc(b1-3)GalNAc
# Summary of the method: as §1
# GlcNAc(b1-3)Man = target: GlcNAc(b1-3)Man
# Summary of the method: as §1
# [12] = target: GlcNAc(b1-4)Gal(b1-4)GlcNAc
# Summary of the method: as §1
# Man(a1-6)Man = target: Man(a1-6)Man
# Summary of the method: as §1
# [13] = target: Neu5Ac(a2-3)Gal(b1-3)GalNAc
# Summary of the method: as §1
# [14] = target: Neu5Ac(a2-3)Gal(b1-3)GlcNAc(b1-2)Man(a1-3)[Neu5Ac(a2-3)Gal(b1-3)GlcNAc(b1-2)Man(a1-6)]Man(b1-4)GlcNAc(b1-4)GlcNAc
# Summary of the method: as §1
# [15] = target: Neu5Ac(a2-3)Gal(b1-3)GlcNAc(b1-3)GalNAc
# Summary of the method: as §1
# [16] = target: Neu5Ac(a2-3)Gal(b1-3)[Fuc(a1-4)]GlcNAc(b1-3)Gal(b1-3)[Fuc(a1-4)]GlcNAc
# Summary of the method: as §1
# [17] = target: Neu5Ac(a2-3)Gal(b1-3)[Neu5Ac(a2-6)]GlcNAc(b1-3)[Fuc(a1-3)[Gal(b1-4)]GlcNAc(b1-6)]Gal(b1-4)Glc
# Summary of the method: as §1
# Neu5Ac(a2-3)Gal(b1-4)Glc = target: Neu5Ac(a2-3)Gal(b1-4)Glc
# Summary of the method: as §1
# [18] = target: Neu5Ac(a2-3)Gal(b1-4)GlcNAc(b1-3)Gal(b1-4)GlcNAc(b1-3)Gal(b1-4)GlcNAc
# Summary of the method: as §1
# [19] = target: Neu5Ac(a2-6)Gal(b1-3)GlcNAc(b1-3)[Gal(b1-4)GlcNAc(b1-6)]Gal(b1-4)Glc
# Summary of the method: as §1
# [20] = target: Neu5Ac(a2-8)Neu5Ac(a2-3)Gal(b1-4)GlcNAc
# Summary of the method: as §1
# [21] = target: Neu5Ac(a2-8)Neu5Ac(a2-8)Neu5Ac
# Summary of the method: as §1
# [22] = target: Neu5Gc(a2-3)Gal(b1-4)GlcNAc
# Summary of the method: as §1
# [23] = target: Neu5Gc(a2-6)Gal(b1-4)GlcNAc
# Summary of the method: as §1
binder,measurement,setting,value
B1,glycan array binding signal (z-score),[1],2.39
same,glycan array binding signal (z-score),[2],-0.537
same,glycan array binding signal (z-score),[3],0.132
same,glycan array binding signal (z-score),[4],-0.103
same,glycan array binding signal (z-score),[5],-0.494
same,glycan array binding signal (z-score),GalNAc(b1-4)Gal(b1-4)Glc,1.6
same,glycan array binding signal (z-score),GalNAc(b1-4)GlcNAc,0.676
same,glycan array binding signal (z-score),[6],2.98
same,glycan array binding signal (z-score),[7],-0.298
same,glycan array binding signal (z-score),GalNAc6S(b1-4)GlcNAc,0.834
same,glycan array binding signal (z-score),[8],-0.867
same,glycan array binding signal (z-score),[9],-0.716
same,glycan array binding signal (z-score),[10],-0.287
same,glycan array binding signal (z-score),[11],0.826
same,glycan array binding signal (z-score),GlcNAc(b1-3)GalNAc,0.191
same,glycan array binding signal (z-score),GlcNAc(b1-3)Man,1.69
same,glycan array binding signal (z-score),[12],-0.173
same,glycan array binding signal (z-score),Man(a1-6)Man,-0.738
same,glycan array binding signal (z-score),[13],0.965
same,glycan array binding signal (z-score),[14],1.79
same,glycan array binding signal (z-score),[15],-0.131
same,glycan array binding signal (z-score),[16],0.27
same,glycan array binding signal (z-score),[17],-0.626
same,glycan array binding signal (z-score),Neu5Ac(a2-3)Gal(b1-4)Glc,2.88
same,glycan array binding signal (z-score),[18],0.051
same,glycan array binding signal (z-score),[19],-0.762
same,glycan array binding signal (z-score),[20],-0.714
same,glycan array binding signal (z-score),[21],-0.39
same,glycan array binding signal (z-score),[22],-0.614
same,glycan array binding signal (z-score),[23],0.779
